Broadly, the AC50 is the midpoint of the concentration-response curve, whichever way the signal moves.

The source made the active and inactive calls. Rule for the calls: active = hit-call score of the fitted dose curve at least 0.9, where 1 is the maximum; inactive = score below 0.9.

This assay deals with Aryl hydrocarbon receptor (Homo sapiens) (UniProt P35869). Kind of assay: ATG_Ahr_CIS: Attagene CIS-FACTORIAL HepG2 Assay for human Aryl Hydrocarbon Receptor (Ahr) (AID 2282930). To be noted: HepG2 AhR cis-factorial reporter transcription; actives raise or lower the signal. The method, then: ATG_CIS is a cell-based, multiplexed-readout assay that uses HepG2, a human liver cell line, with measurements taken at 24 hours after chemical dosing in a 24-well plate.ATG_Ahr_CIS is one of 52 assay component(s) measured or calculated from the ATG_CIS assay. It is designed to make measurements of mRNA induction, a form of inducible reporter, as detected with fluorescence intensity signals by Reverse transcription polymerase chain reaction (RT-PCR) and Capillary electrophoresis technology.Data from the assay component ATG_Ahr_CIS was analyzed into 1 assay endpoint. This assay endpoint, ATG_Ahr_CIS, was analyzed with bidirectional fitting relative to DMSO as the negative control and baseline of activity. Using a type of inducible reporter, measures of mRNA for gain or loss-of-signal activity can be used to understand the reporter gene at the transcription factor-level as they relate to the gene AHR. Furthermore, this assay endpoint can be referred to as a primary readout, because this assay has produced multiple assay endpoints where this one serves a reporter gene function. To generalize the intended target to other relatable targets, this assay endpoint is annotated to the dna binding intended target family, where the subfamily is basic helix-loop-helix protein.
Chain of Aryl hydrocarbon receptor (Homo sapiens) (P35869 whole entry, looked up): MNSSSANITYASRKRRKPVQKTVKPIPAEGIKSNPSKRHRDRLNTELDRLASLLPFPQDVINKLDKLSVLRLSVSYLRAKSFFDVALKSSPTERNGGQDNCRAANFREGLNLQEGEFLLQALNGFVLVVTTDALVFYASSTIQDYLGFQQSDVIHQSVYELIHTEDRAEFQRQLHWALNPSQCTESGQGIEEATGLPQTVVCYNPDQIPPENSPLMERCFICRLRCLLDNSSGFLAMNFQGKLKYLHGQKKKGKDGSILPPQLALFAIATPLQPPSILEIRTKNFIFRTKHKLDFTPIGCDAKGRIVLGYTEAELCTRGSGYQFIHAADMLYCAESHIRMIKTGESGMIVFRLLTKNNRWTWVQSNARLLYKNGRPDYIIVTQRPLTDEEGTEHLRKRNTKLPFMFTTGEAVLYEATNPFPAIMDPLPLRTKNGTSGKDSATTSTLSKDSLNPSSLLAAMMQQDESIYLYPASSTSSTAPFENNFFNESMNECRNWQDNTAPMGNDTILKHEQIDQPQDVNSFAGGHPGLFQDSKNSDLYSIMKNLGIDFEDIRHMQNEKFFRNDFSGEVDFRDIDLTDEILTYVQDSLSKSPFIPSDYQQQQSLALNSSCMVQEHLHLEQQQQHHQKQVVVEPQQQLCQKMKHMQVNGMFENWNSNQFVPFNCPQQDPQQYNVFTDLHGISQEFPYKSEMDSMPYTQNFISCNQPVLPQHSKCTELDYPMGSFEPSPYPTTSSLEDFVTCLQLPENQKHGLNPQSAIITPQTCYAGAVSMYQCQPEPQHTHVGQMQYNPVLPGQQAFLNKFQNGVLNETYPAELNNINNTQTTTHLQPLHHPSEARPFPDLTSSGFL
Human liver HepG2 cells are transiently transfected with multiple reporter transcription units (MRTUs) in 6-well plates using FuGene 6 reagent (Roche; 3 ml FuGene/1 mg DNA). The MRTU constructs are regulated by a cis-regulating element (promoter). […] A major difference between the CIS and TRANS system is that in CIS activities of endogenous TFs are measured, whereas the TRANS assay evaluates changes in activities of exogenous, chimeric NR-Gal4 proteins. […] At the end of 24 hour incubation, total RNA was isolated using TriZol reagent (Invitrogen). The isolated RNA is then reverse-transcribed using oligo(dT) primer and Mo-MLV reverse transcriptase (Invitrogen) with DNAse I (Ambion) treatment for 30 min. The one-tenth of the produced cDNA was amplified by PCR using Taq DNA polymerase (Invitrogen) and two reporter sequence-specific primers. The PCR products were fluorescently labeled by primer extension with 6-arboxyfluorescein (6-FAM) 5'-labeled reporter sequence-specific primer (2 min at 95 C, 20 s at 68 C and 10 min at 72 C) and these products were digested with 5U of HpaI (New England Biolabs) for 2h at 37 C. […] The raw capillary electrophoresis data was processed using Attagraph software (Attagene).
For the compound `CCCCCCCCCCCSCC(=O)O`, the call was inactive. The same measure, in the same setting: to `CC(=O)C=CC1C(C)=CCC(C)C1(C)C` (stereo not given) belongs “inactive”. Regarding `CC(C)C1=CC2=CC[C@@H]3[C@](C)(CCC[C@@]3(C)C(=O)O)[C@H]2CC1`, the AC50 is 31.6 µM (active). For the compound `CCC(=O)Oc1ccc(/C(CC)=C(\CC)c2ccc(OC(=O)CC)cc2)cc1`, the call was inactive. Same read-out and setting: as for `CC(C)COC(=O)C=Cc1ccccc1`, the entry is “inactive”. For the compound `CC1=NC(C)OC1C` (stereo not given), the compound was classed as inactive.

Consider `O=[N+]([O-])c1ccc(CO)cc1`, for which the compound was called inactive. Same read-out and setting: to `O=C(O)CCCCCCCCCC(=O)O` belongs “inactive”; to `CC(=O)Nc1ccc2c(c1)Cc1cc(NC(C)=O)ccc1-2`, “inactive”. Still for that read-out and setting: to `Cc1ccccc1C` belongs “inactive”. Same read-out and setting: to `O=c1c2ccccc2nnn1CCl` belongs “inactive”; to `CCCCCCCCO[C@@H]1O[C@H](CO)[C@@H](O)[C@H](O)[C@H]1O`, “inactive”. Regarding `CC(=O)CC(N)=O`, the result was inactive. Same read-out and setting: as for `CCCCCC(C)O` (stereo not given), the entry is “inactive”. Still for that read-out and setting: as for `CC(=O)Nc1nnc(S(N)(=O)=O)s1`, the entry is “inactive”.

As to `NC(CO)(CO)CO`, the result was inactive.

For the compound `CCOC(=O)CC`, the result was inactive. The same measure, in the same setting: as for `CC1=Nc2ccc3ccccc3c2C1(C)C`, the entry is “inactive”; as for `CC1(C)[C@H]2CC[C@]1(C)C(=O)C2`, “inactive”; as for `Cc1cccc(N(C)C(=S)Oc2ccc3ccccc3c2)c1`, “inactive”. Still for that read-out and setting: to `OC1CCCCCCCCCCC1` belongs “inactive”. Turning to `Cc1cnc(NC(=O)C2=C(O)c3ccccc3S(=O)(=O)N2C)s1`, the AC50 was 100 µM (active). In the case of `COCCCOCCCOC`, the compound was classed as inactive. Regarding `O=C(Nc1ccccc1SSc1ccccc1NC(=O)c1ccccc1)c1ccccc1`, the AC50 is 2.79 µM (active).

As to `NNC(=O)c1cccc(C(=O)NN)c1`, the compound was called inactive. Consider `CCN(CC#N)c1cccc(C)c1`, for which the outcome was inactive. Still for that read-out and setting: as for `CCC(CO)CO`, the entry is “inactive”. As for `Nc1ccc(N)c(Cl)c1`, the AC50 was 1.99 µM (active).

As to `CC(=O)[C@@]1(O)CC[C@H]2[C@@H]3C[C@H](C)C4=CC(=O)C=C[C@]4(C)[C@@]3(F)[C@@H](O)C[C@@]21C`, the compound was classed as inactive. Same read-out and setting: to `O=C1C=CC(=O)O1` belongs “inactive”; to `Cc1c(C)c([N+](=O)[O-])c(C(C)(C)C)c([N+](=O)[O-])c1C`, “inactive”. In the case of `CCOC(=O)c1ccc(N(C)C)cc1`, the AC50 was 44.4 µM (active). Consider `CCCCCCCCCCCCCCCC(=O)OCC`, for which the compound was classed as inactive. On the same count and under the same terms, to `CCCCC(CC)COCC1CO1` (stereo not given) belongs “inactive”; to `O=Nc1ccc(O)cc1`, “inactive”. For `O=S1(=O)OC(c2ccc(O)cc2)(c2ccc(O)cc2)c2ccccc21`, the AC50 was 34.9 µM (active). Take `CCN(CC)c1ccc(C(=O)c2ccccc2C(=O)O)c(O)c1`: the compound was called inactive. The same measure, in the same setting: as for `COC(=O)c1ccccc1OC`, the entry is “inactive”. The same measure, in the same setting: as for `O=S(=O)(O)CC(O)CCl` (stereo not given), the entry is “inactive”; as for `CCO[Si](C)(OCC)OCC`, “inactive”.

(Values after PubChem BioAssay (EPA / NIEHS).)
